Reference: PubChem BioAssay
Records with an inconclusive call do not appear. Calls of active or inactive are those of the source.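 How the source made its calls, unless noted: active means differentiation response of at least 50%, scaled between solvent and reference control, from cells with both markers; inactive means the rest.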

Legend:
[1] = yeast TOR pathway RPL19A-GFP modulators, primary screen, cell-based, S. cerevisiae, multiplex flow cytometry (AID 1862; in the data active means percent of DMSO control GFP below about 86%;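 further: lower values mimic rapamycin by blocking the RPL19A rise seen in DMSO cells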); conditions: S. cerevisiae RPL19A-GFP strain, flow cytometry fluorescence, 3 h; at 10 µM; stronger effect = lower value
[2] = modulators of MEP2-GFP levels in yeast, primary screen, S. cerevisiae, multiplex flow cytometry (AID 1867;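 active means GFP response, as percent of the DMSO control, above the screen-wide mean plus 3 SD, about 139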;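 further: median GFP channel fluorescence of barcode-gated MEP2-GFP cells measured by flow cytometry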); conditions: S. cerevisiae MEP2-GFP strain, 3 h, at 10 µM, stronger effect = higher value, 100% means same as DMSO wells
[3] = modulators of CIT2-GFP expression in yeast, primary screen, S. cerevisiae, GFP fusion, multiplex flow cytometry (AID 1870;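 active means percent response above a set limit, the screen-wide mean plus 3 SD, cut at about 130% in these data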;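 further: barcoded CIT2-GFP strain pooled with four other GFP strains with rapamycin as positive control; median GFP fluorescence per well over plate mean of DMSO wells so 100% = DMSO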); conditions: 3 h, at 10 µM, stronger effect = higher value
[4] = modulators of LAP4-GFP expression in yeast, primary screen, S. cerevisiae, multiplex flow cytometry (AID 1873;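 active means GFP signal, as percent of the solvent control, above the screen mean plus 3 SD, about 149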); conditions: 3 h, at 10 µM, stronger effect = higher value
[5] = modulators of AGP1-GFP expression in yeast TOR pathway, primary screen, cell-based, multiplex flow cytometry, S. cerevisiae (AID 1887;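 active means GFP signal above the screen-wide mean plus 3 SD, that is over about 124.5% of the solvent control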;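 further: AGP1-GFP fusion strain of S. cerevisiae within a five-strain barcoded multiplex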); conditions: 3 h, at 10 µM, stronger effect = higher value
[6] = inhibitors of CD8+ T cell-vesicle binding, pilot screen, LFA-1/ICAM-1 modulator project, MLPCN validation set, flow cytometry (AID 2523;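 active means response below a set limit, under 55% cells CD8-positive and vesicle-bound, and CD8 cells' 90th-percentile brightness under 279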;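 on vesicle binding response: mean PE anti-B7-1 fluorescence of CD8+ cells relative to row control; 100% = QL9-loaded vesicles with DMSO vehicle in the same plate row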); conditions: 2C mouse CD8+ T cells, at 7 µM, stronger effect = lower value; double positive events: measured here: CD8+/vesicle+ event percentage
[7] = target: Integrin beta-1 (Homo sapiens) + Integrin alpha-4 (Homo sapiens) (UniProt P13612+P05556); test: inhibition of HUTS-21 binding to VLA-4, pilot screen, VLA-4 allosteric modulator project, U937 cells, HUTS-21 mAb, flow cytometry, validation set (AID 2674;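 active means inhibition above 50%, about 3 SD of the validation set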;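 further: antibody binding induced by the VLA-4 ligand LDV present at three times its Kd; 0% = LDV ligand with antibody and no compound and 100% = antibody without LDV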); conditions: HUTS-21 LIBS mAb binding, at 6.7 µM, stronger effect = higher value, binding induced by LDV ligand
[8] = superoxide lowering in aged yeast cells, pilot screen, validation compound set (AID 2706;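 active means superoxide response below 65% of plate, a cut near 3 SD across the whole screen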;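 further: yeast exposed to compound for one week at 30 degrees C before staining; 100% = mean of all compound wells on the same plate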); conditions: S. cerevisiae aging, superoxide DHE fluorescence; at 10 µM; stronger effect = lower value
[9] = target: Beta-adrenergic receptor kinase 1 (Homo sapiens) (UniProt P25098); test: GRK2 binders displacing RNA aptamer, biochemical, validation, human GRK2, bead flow cytometry (AID 488806;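 active means aptamer binding inhibition above 30%, about 3 SD of noise from non-fluorescent compounds; inactive means inhibition at or below 30%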); conditions: bead-bound GRK2, FAM-aptamer displacement, at 10 µM, stronger effect = higher value
[10] = target: Beta-2 adrenergic receptor (Homo sapiens) (UniProt P07550); test: beta2AR agonists driving receptor internalization, pilot screen, cell-based, FAP fluorogen, flow cytometry, validation set (AID 504459;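 active means percent response above 42, roughly 3 SD of non-fluorescent test compounds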;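 further: agonist-driven loss of surface beta2AR via internalization measured by FAP dye flow cytometry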); conditions: Am2.2-beta2AR cells, FAP surface receptor flow cytometry; at 10 µM; stronger effect = higher value
[11] = target: AP-2 complex subunit beta (Homo sapiens) (UniProt P63010); test: inhibitors of arrestin peptide binding to AP2, pilot screen, biochemical, validation set, GST-AP2 beads, flow cytometry (AID 504541;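 active means inhibition above 54%, about 3 SD of non-fluorescent compounds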;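 further: AP2 carries R879A mutation and is captured from E. coli lysate; bead-bound FITC arrestin peptide fluorescence measuring arrestin peptide binding to AP2; 0% = DMSO wells and 100% = excess unlabeled arrestin peptide control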); conditions: FITC arrestin peptide, at 10 µM, stronger effect = higher value, AP2 beta2 appendage fragment, R879A mutant
[12] = yeast V-ATPase proton transport modulators, S. cerevisiae, pHLuorin, HTS validation (AID 504600; in the data active means response above about 15%;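 further: plate controls were DMSO for no effect and reference compound for full effect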); conditions: S. cerevisiae pHLuorin cytosolic pH, at 10 µM, stronger effect = higher value
[13] = test system: anti-desmoglein-3 scFv antibody binding to human DSG3; test: inhibitors of anti-DSG3 scFv binding to DSG3, pilot screen, biochemical, validation compound set, bead-based, flow cytometry (AID 588368;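 active means binding below the plate cutoff, the plate median minus 3 SD, with a reading above zero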;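 further: signal is the median channel fluorescence of bead-bound GFP antibody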); conditions: Protein G beads, DSG3-Fc, scFv-GFP binding, at 10 µM, stronger effect = lower value
[14] = inhibitors of fungal efflux pumps CDR1, CDR2, MDR1, pilot screen, validation compound set, multiplex, phenotypic (AID 588506;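 active means efflux inhibition above 0.42, the validation set average plus 4 SD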;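 further: Nile Red retained in cells so higher fluorescence means more efflux inhibition; 0 = negative control wells and 1 = enniatin B 25 µM full block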); conditions: S. cerevisiae pump-expressing triplex, Nile Red efflux flow cytometry; at 10 µM; stronger effect = higher value; the pumps come from Candida albicans
[15] = target: ATP-binding cassette sub-family B member 6 (Homo sapiens) (UniProt Q9NP58); test: ABCB6 transporter inhibitors, pilot screen, K562-ABCB6 cells, flow cytometry, validation set (AID 588550;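 active means inhibition above the screen-wide mean plus 3 SD, about 51%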;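 further: 0% = DMSO wells and 100% = benzethonium chloride 70 µM positive control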); conditions: K562-ABCB6 porphyrin accumulation, 1 h, at 10 µM, stronger effect = higher value
[16] = promoters of myeloid differentiation in arrested cells, primary screen, cell-based, GFP/MAC1 double positive, flow cytometry, validation set (AID 588685); conditions: ER-HoxA9 marrow cells, stronger effect = higher value, normalized: vehicle 0, fulvestrant 100;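 further: compound exposure lasts four days before antibody staining and flow analysis; 0% = DMSO wells and 100% = 5 µM fulvestrant positive control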

Sequence of AP-2 complex subunit beta (Homo sapiens) (P63010 whole entry, looked up, the tested form may be a part, one chain of several): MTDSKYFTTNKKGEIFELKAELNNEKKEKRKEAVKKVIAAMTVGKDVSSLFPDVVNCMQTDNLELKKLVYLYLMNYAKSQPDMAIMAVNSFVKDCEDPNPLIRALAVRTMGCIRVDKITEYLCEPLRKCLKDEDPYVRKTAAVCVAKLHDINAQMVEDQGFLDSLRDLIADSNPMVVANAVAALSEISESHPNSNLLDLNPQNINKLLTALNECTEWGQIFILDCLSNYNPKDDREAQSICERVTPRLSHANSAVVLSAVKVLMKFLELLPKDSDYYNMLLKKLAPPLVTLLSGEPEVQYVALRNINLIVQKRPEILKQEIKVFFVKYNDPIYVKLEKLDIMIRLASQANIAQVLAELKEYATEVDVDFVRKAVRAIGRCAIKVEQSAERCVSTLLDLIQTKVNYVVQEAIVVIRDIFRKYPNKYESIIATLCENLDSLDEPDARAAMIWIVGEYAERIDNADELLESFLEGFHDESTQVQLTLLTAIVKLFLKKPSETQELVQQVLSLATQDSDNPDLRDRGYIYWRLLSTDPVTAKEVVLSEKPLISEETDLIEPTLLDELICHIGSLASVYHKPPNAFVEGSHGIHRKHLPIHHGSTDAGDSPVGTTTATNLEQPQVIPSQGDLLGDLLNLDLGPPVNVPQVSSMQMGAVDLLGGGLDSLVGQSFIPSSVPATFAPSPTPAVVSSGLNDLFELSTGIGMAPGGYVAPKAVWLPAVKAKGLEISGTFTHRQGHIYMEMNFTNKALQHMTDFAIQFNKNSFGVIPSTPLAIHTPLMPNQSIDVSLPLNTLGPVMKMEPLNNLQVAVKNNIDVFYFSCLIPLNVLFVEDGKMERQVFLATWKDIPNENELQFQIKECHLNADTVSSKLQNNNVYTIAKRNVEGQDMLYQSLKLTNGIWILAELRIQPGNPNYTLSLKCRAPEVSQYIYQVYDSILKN
Sequence of Integrin beta-1 (Homo sapiens) + Integrin alpha-4 (Homo sapiens) (P05556 whole entry, looked up): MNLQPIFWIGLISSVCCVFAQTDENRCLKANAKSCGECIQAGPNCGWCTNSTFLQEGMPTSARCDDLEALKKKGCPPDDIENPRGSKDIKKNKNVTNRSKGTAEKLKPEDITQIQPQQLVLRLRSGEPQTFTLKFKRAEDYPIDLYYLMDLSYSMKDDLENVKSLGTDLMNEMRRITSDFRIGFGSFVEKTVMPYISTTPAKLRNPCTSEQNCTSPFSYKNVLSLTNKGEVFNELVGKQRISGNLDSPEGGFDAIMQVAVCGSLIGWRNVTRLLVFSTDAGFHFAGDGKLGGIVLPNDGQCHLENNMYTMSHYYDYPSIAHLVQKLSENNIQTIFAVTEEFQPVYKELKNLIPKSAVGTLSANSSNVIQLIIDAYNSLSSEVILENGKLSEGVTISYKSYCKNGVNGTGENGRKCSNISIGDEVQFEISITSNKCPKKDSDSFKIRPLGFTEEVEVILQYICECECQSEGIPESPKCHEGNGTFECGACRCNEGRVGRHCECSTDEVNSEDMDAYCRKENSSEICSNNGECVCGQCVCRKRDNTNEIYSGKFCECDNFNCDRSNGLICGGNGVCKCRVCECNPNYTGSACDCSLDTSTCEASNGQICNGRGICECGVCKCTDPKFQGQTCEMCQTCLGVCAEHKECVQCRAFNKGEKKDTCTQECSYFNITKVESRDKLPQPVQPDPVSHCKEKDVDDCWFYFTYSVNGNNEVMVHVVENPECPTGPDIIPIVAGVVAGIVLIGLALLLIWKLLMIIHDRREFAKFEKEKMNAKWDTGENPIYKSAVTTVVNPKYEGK
Sequence of Integrin beta-1 (Homo sapiens) + Integrin alpha-4 (Homo sapiens) (P13612 whole entry, looked up): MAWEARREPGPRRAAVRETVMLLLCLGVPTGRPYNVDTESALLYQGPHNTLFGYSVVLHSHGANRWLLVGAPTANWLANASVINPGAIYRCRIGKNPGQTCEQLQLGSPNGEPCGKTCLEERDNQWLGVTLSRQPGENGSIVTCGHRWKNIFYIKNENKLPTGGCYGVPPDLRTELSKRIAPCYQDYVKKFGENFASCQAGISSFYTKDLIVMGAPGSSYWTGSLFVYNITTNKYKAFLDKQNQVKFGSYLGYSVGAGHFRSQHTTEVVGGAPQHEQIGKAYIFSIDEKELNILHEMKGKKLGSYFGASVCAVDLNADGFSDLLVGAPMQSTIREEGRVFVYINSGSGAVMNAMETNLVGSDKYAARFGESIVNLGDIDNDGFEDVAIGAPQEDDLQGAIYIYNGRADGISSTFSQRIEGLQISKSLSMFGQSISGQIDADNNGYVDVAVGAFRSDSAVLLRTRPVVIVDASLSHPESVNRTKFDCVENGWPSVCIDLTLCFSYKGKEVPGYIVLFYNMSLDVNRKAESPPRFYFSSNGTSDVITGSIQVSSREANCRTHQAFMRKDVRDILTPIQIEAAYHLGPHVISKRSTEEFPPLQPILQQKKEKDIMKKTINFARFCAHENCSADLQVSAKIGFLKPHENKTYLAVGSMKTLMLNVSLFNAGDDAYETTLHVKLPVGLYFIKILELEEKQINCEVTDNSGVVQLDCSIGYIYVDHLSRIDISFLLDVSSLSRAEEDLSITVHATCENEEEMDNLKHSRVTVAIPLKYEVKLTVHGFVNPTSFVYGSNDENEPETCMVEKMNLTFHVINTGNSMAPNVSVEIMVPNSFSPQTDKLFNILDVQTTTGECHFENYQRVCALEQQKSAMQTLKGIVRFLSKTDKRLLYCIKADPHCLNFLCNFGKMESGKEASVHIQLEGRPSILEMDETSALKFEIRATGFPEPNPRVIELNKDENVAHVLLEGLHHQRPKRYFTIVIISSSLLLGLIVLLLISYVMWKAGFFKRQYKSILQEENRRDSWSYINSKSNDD
Sequence of Beta-2 adrenergic receptor (Homo sapiens) (P07550 whole entry, looked up): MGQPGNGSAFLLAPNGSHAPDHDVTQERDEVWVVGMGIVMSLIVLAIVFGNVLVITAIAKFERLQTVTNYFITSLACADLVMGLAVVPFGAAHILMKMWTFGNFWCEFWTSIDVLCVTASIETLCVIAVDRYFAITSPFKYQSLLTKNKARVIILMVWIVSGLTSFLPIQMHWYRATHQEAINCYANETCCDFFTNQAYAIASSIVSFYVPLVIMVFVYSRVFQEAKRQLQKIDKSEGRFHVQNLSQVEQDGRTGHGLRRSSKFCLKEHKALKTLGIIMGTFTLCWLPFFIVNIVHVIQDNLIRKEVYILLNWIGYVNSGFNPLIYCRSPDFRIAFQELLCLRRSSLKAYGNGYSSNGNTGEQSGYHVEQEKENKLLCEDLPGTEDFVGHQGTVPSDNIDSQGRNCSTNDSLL
Sequence of ATP-binding cassette sub-family B member 6 (Homo sapiens) (Q9NP58 whole entry, looked up): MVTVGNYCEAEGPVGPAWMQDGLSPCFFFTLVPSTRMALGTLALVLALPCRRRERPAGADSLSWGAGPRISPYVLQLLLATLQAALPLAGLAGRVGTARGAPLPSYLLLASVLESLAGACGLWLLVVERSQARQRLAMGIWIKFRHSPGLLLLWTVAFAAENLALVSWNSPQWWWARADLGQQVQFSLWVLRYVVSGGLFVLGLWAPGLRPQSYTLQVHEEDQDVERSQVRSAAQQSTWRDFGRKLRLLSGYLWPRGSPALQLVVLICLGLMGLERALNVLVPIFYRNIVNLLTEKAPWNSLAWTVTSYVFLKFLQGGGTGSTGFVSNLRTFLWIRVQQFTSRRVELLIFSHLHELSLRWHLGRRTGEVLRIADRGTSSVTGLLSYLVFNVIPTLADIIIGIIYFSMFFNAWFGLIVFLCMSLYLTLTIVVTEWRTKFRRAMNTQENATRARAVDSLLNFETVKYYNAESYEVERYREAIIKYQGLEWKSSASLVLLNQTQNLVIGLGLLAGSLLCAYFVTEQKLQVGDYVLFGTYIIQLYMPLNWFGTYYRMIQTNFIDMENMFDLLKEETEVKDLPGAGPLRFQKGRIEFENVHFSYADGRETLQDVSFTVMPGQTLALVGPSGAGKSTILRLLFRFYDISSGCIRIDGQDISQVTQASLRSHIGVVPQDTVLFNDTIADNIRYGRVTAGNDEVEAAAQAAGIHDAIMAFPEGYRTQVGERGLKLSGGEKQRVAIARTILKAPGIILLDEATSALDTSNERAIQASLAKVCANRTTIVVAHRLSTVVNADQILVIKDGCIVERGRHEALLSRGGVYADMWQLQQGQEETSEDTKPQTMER
Sequence of Beta-adrenergic receptor kinase 1 (Homo sapiens) (P25098 whole entry, looked up): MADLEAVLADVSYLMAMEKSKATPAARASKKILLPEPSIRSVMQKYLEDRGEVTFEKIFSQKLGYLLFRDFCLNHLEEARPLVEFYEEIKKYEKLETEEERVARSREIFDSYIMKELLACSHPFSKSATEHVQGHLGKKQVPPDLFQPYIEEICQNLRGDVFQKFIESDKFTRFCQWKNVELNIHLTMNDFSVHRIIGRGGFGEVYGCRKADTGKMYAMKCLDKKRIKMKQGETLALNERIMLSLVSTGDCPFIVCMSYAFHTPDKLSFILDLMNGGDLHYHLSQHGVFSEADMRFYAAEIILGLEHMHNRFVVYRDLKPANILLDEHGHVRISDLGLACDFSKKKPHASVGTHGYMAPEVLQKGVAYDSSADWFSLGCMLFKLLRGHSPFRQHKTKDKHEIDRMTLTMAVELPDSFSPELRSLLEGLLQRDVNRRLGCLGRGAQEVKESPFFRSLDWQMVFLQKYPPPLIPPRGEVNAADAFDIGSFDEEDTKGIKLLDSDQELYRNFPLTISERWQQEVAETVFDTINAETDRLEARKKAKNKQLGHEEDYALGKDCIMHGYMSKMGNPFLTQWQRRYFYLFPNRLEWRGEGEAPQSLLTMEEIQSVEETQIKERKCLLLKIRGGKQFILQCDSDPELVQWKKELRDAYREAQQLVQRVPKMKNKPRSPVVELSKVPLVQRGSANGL

CCOC(=O)c1c(O)c2c([nH]c1=O)CCCC2
inactive: percent of DMSO control GFP [1] 100% | GFP response vs DMSO [2] 91.9% | percent response of DMSO control [3] 101% | GFP response vs DMSO [4] 102% | GFP response, % of DMSO [5] 96% | vesicle binding response [6] 109% | inhibition [7] -34.6% | superoxide response (% of plate) [8] 101% | aptamer binding inhibition [9] 3% | response [10] -11% | inhibition [11] 17.2% | response [12] -2.71% | binding (% of control) [13] 99.3% | efflux inhibition (fraction of control) [14] 0.01 | inhibition [15] 9% | differentiation response [16] 5.6%
69.7%: double positive events [6]

COc1cccc2c(=O)c(C/C=C(/C)Cl)c(C)[nH]c12
inactive: percent of DMSO control GFP [1] 107% | GFP response vs DMSO [2] 103% | percent response of DMSO control [3] 101% | GFP response vs DMSO [4] 131% | GFP response, % of DMSO [5] 108% | vesicle binding response [6] 6720% | inhibition [7] 6.4% | superoxide response (% of plate) [8] 107% | aptamer binding inhibition [9] 3% | response [10] 3.25% | inhibition [11] -8.34% | response [12] 3.49% | binding (% of control) [13] 95.7% | efflux inhibition (fraction of control) [14] 0.01 | inhibition [15] 3% | differentiation response [16] -16.8%
65.6%: double positive events [6]

O=c1c2ccccc2nc2n1CCCN2
active: vesicle binding response [6] 72.9%
inactive: percent of DMSO control GFP [1] 103% | GFP response vs DMSO [2] 97.4% | percent response of DMSO control [3] 111% | GFP response vs DMSO [4] 98.2% | GFP response, % of DMSO [5] 103% | inhibition [7] -7.25% | superoxide response (% of plate) [8] 102% | aptamer binding inhibition [9] -1% | response [10] -10.8% | inhibition [11] -9.42% | response [12] -1.39% | binding (% of control) [13] 102% | efflux inhibition (fraction of control) [14] -0.1 | inhibition [15] 2% | differentiation response [16] -16.8%
50.4%: double positive events [6]

O=C(Nc1ccc(Cl)cn1)Nc1ccccc1Cl
inactive: percent of DMSO control GFP [1] 103% | GFP response vs DMSO [2] 105% | percent response of DMSO control [3] 107% | GFP response vs DMSO [4] 111% | GFP response, % of DMSO [5] 102% | vesicle binding response [6] 144% | inhibition [7] -3.77% | superoxide response (% of plate) [8] 93.6% | aptamer binding inhibition [9] 2% | response [10] -0.99% | inhibition [11] -8.05% | binding (% of control) [13] 105% | efflux inhibition (fraction of control) [14] -0.55 | inhibition [15] -4% | differentiation response [16] -11.9%
64.5%: double positive events [6]
active: response [12] 23.4%

C/C(=N\NC(=O)C1(C)CC1(Br)Br)c1ccc([N+](=O)[O-])cc1 (stereo not drawn)
active: response [12] 26.1%
65.3%: double positive events [6]
inactive: percent of DMSO control GFP [1] 105% | GFP response vs DMSO [2] 99.3% | percent response of DMSO control [3] 105% | GFP response vs DMSO [4] 85.5% | GFP response, % of DMSO [5] 104% | vesicle binding response [6] 390% | inhibition [7] -0.45% | superoxide response (% of plate) [8] 83.6% | aptamer binding inhibition [9] 6% | response [10] -9.52% | inhibition [11] -5.83% | binding (% of control) [13] 98.5% | efflux inhibition (fraction of control) [14] -0.17 | inhibition [15] 1% | differentiation response [16] 13.9%

CC(C)(C)N1NC2(CCCCC2)NC1=S
53.1%: double positive events [6]
inactive: percent of DMSO control GFP [1] 99.8% | GFP response vs DMSO [2] 113% | percent response of DMSO control [3] 118% | GFP response vs DMSO [4] 80.9% | GFP response, % of DMSO [5] 95.2% | vesicle binding response [6] 193% | inhibition [7] -3.24% | superoxide response (% of plate) [8] 125% | aptamer binding inhibition [9] -1% | response [10] -12.5% | inhibition [11] -12.7% | response [12] 0.59% | binding (% of control) [13] 104% | efflux inhibition (fraction of control) [14] 0.27 | inhibition [15] 7% | differentiation response [16] 1.64%

Cc1ccc(S(=O)(=O)N[C@@H](Cc2ccccc2)C(=O)CCl)cc1
inactive: percent of DMSO control GFP [1] 99.2% | GFP response vs DMSO [2] 91.8% | percent response of DMSO control [3] 92.5% | GFP response vs DMSO [4] 108% | GFP response, % of DMSO [5] 107% | vesicle binding response [6] 101% | inhibition [7] 48.3% | superoxide response (% of plate) [8] 100% | aptamer binding inhibition [9] 8% | response [10] 11.3% | inhibition [11] -2.91% | response [12] -3.47% | binding (% of control) [13] 99% | efflux inhibition (fraction of control) [14] 0.04 | inhibition [15] 9% | differentiation response [16] -4%
59.9%: double positive events [6]

COc1ccc(CNC(=O)C2CCCN2C)cc1OC (stereo not drawn)
62%: double positive events [6]
inactive: percent of DMSO control GFP [1] 98.8% | GFP response vs DMSO [2] 99.7% | percent response of DMSO control [3] 101% | GFP response vs DMSO [4] 92.6% | GFP response, % of DMSO [5] 96.7% | vesicle binding response [6] 141% | inhibition [7] 1.59% | superoxide response (% of plate) [8] 87.7% | aptamer binding inhibition [9] -2% | response [10] 7.42% | inhibition [11] -3.62% | response [12] -0.65% | binding (% of control) [13] 104% | efflux inhibition (fraction of control) [14] -0.29 | inhibition [15] -5% | differentiation response [16] -7.5%

O=C1c2cccc3cccc(c23)C(=O)N1c1ccccn1
inactive: percent of DMSO control GFP [1] 107% | GFP response vs DMSO [2] 101% | percent response of DMSO control [3] 109% | GFP response vs DMSO [4] 97.3% | GFP response, % of DMSO [5] 107% | vesicle binding response [6] 79.7% | inhibition [7] 9.92% | superoxide response (% of plate) [8] 107% | aptamer binding inhibition [9] 4% | response [10] -9.79% | inhibition [11] 1.31% | response [12] 3% | binding (% of control) [13] 95.3% | efflux inhibition (fraction of control) [14] -0.07 | inhibition [15] -11% | differentiation response [16] -1.71%
58.2%: double positive events [6]
